Assay outcomes: PubChem BioAssay, several laboratories
CRFR2-BP antag = antagonists of CRF-binding protein/CRF-R2 receptor complex; AID 588475; inhibition, % at 11.8 µM; actives 0.59% (n = 350,000); HEK293 CRF-R2/CRF-BP, CRF-induced calcium fluorescence;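 active means inhibition of the ligand-induced calcium signal above about 50% at the single tested concentration, limit read from the data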
NTR1 ag = NTR1 (human) agonism; NTR1-U2OS beta-arrestin-GFP spot imaging, agonist mode; activation, % at 20 µM; actives 0.17% (n = 330,000);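 active means activation at or above 40% of the spot to cytoplasm intensity ratio, with at least 20 cells analyzed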;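 further: 0% = DMSO without peptide and 100% = 100 nM NTR1 peptide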
Target sequence (P30989 whole entry, looked up): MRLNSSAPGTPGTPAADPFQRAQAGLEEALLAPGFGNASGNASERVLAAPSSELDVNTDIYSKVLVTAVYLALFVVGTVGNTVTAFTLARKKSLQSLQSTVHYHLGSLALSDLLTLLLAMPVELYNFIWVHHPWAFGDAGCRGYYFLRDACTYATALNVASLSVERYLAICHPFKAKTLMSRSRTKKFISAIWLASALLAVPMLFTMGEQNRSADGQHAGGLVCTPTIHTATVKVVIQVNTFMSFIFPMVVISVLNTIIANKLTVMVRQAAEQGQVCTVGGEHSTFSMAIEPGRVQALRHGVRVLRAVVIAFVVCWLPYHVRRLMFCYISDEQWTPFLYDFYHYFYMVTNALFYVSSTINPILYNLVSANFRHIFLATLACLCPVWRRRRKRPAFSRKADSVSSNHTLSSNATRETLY
CRFR2-BP ag = agonists of human CRF-binding protein/CRF-R2 receptor complex; actives 0.46% (n = 350,000); activation, % at 13.2 µM; HEK293 CRF-R2/CRF-BP, calcium dye fluorescence (FLIPR); percent of saturating CRF peptide response;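 active means activation of at least 50%, plus an integration ratio under a set limit after plate pattern correction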;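 further: plate controls were neutral control wells without compound for no effect and CRF at EC100 for full effect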
V-ATPase pHluor = regulators of yeast V-ATPase proton transport. S. cerevisiae, pHLuorin cytosolic pH fluorescence. response, % at 10 µM. actives 0.37% (n = 350,000). AID 504577; in the data active means response mostly above about 7.3%, no sharp cut-off; inactive means mostly below about 5.4%; further: actives read high
NTR1 ag conf = NTR1 (human) agonism, confirmed. actives 38% (n = 480). activation, % at 20 µM. NTR1-U2OS beta-arrestin-GFP translocation imaging. shares compounds with NTR1 ag;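 active means mean activation at 20 µM of at least 40%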;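 further: 0% = DMSO without peptide and 100% = 100 nM NTR1 peptide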
* marks the source's active call; other numbers are inactive results; · = no result given. A selection: hits, their analogues and other compounds. The true share with any hit is near 1.5%.

SMILES	CRFR2-BP antag	NTR1 ag	CRFR2-BP ag	V-ATPase pHluor	NTR1 ag conf
O=C(CNC(=O)OCc1ccccc1)NCC(=O)Oc1ccc([N+](=O)[O-])cc1	-5	·	-4	3	·
O=C(Nc1ccc(Oc2c(F)c(F)c(F)c(F)c2F)cc1)OC1CCN2Cc3ccccc3N=C12 (stereo unspecified)	-11	40*	5	0	54*
Cc1cc2ccccc2c(=O)n1CC(=O)Nc1ccc2c(c1)OCCO2	14	46*	-2	2	-6
O=C(O)CCC(=O)Nc1cc(C(F)(F)F)cc(C(F)(F)F)c1	11	1	0	6	·
COc1ccc(C2C=C(c3ccc(Cl)cc3)Nc3nc(NC(C)=O)nn32)cc1 (stereo unspecified)	·	4	·	·	·
CCN1C[C@@H]2[C@@H]3C(=O)N(C)C(=O)[C@@H]3[C@](CC)(C1=O)N2C(=O)c1ccc(C)cc1	3	·	-2	0	·
Cc1ccc(OCCN2CCN(c3nc(NCc4ccco4)c4ccccc4n3)CC2)cc1	-20	50*	2	0	32
Cc1ccc([C@H]2C(C(=O)O)=CC[C@@H](c3cccc(C)c3)N2S(=O)(=O)c2ccc(C)cc2)cc1	12	-1	-1	-3	·
O=C(Nc1ccc(N2CCN(C(=O)c3ccccc3)CC2)cc1)c1cc2ccccc2o1	3	64*	0	-3	86*
O=c1/c(=C\c2ccc(O)cc2)sc2nc(-c3ccccc3)c(-c3ccccc3)n12	-1	46*	4	-1	24
C[C@H](NC(=O)c1nc[nH]c1C(=O)NCc1ccc(CNC(=O)OC(C)(C)C)cc1)C(=O)OCc1ccccc1	3	55*	-1	2	56*
Cc1cccc(NC(=O)c2nc[nH]c2C(=O)N[C@@H](Cc2ccccc2)C(=O)OC(C)(C)C)c1	5	51*	0	-3	53*
O=C(CSc1nc2ccccc2c(=O)n1Cc1ccco1)c1ccccc1	-14	5	6	3	·
COc1cccc(NC(=O)CN(C)C(=O)c2ccc3c(c2)C(=O)N(CCC(C)C)C3=O)c1	-5	1	0	6	·
CC1C(=O)N(Cc2ccc(F)cc2)c2ccccc2N1C(=O)c1c(F)cccc1F (stereo unspecified)	36	6	-3	-1	·
COc1ccc(NC(=O)C(NC(=O)c2ccc(=O)[nH]c2)c2ccc(C)cc2)cc1 (stereo unspecified)	21	1	0	4	·
CCCCOc1ccc2c(c1)C(=O)c1cc(O)ccc1-2	-15	41*	-2	1	9
CC1CN(C(=O)CCC(=O)NCc2ccccc2)c2ccccc2O1 (stereo unspecified)	-18	-2	-4	4	·
CC(C)C[C@H]1CN=C(Nc2ccccc2)N1CC1CCC(C(C)(C)C)CC1 (stereo partly specified)	-80	42*	14	3	57*
COC(=O)C1=C(C)N(Cc2ccc(OC)c(OC)c2)C(=O)C1	-2	0	1	-1	·
O=C(O)C1C2C=CC(O2)C1C(=O)Nc1ccc(S(=O)(=O)N2CCc3ccccc32)cc1 (stereo unspecified)	2	4	-1	-1	·
OC(Cn1cncn1)(c1ccccc1)c1ccccc1	-3	55*	1	6	-4
N#Cc1ccc(/C=C/C(=O)c2ccco2)cc1	-11	14	-2	0	·
COc1ccccc1C(=O)NCC(=O)NNc1ncnc(N)c1[N+](=O)[O-]	·	0	·	·	·
O=C(COc1ccc(F)c(Cl)c1)Nc1ccc(N2CCOCC2)cc1	10	1	-6	1	·
SMILES	CRFR2-BP antag	NTR1 ag	CRFR2-BP ag	V-ATPase pHluor	NTR1 ag conf
Cn1cnc([N+](=O)[O-])c1N=C(N)N	0	2	0	-3	·
Cc1ccc(/C=N/NC(=O)c2c(-c3ccccc3)noc2C)o1	5	-1	-1	-2	·
O=C(O)CC(NC(=O)CC(c1ccccc1)c1ccccc1)c1cccc([N+](=O)[O-])c1 (stereo unspecified)	-14	-1	-1	-2	·
Cc1ccc(NC(c2ccccc2)c2nc3ccccc3[nH]c2=O)cc1 (stereo unspecified)	-4	40*	-2	-4	8
CC(C)(C)OC(=O)NCCCCCNC(=O)c1[nH]cnc1C(=O)N[C@@H](Cc1ccccc1)C(=O)OC(C)(C)C	3	47*	5	-10	23
O=C(OCc1cn([C@@H]2C[C@H](c3ccccc3)N(C(=O)C3CCCCC3)C[C@H]2O)nn1)c1ccccc1	40	·	-1	-1	·
O=C(Nc1ccc(Cl)c(C(F)(F)F)c1)NC1CC2CCCC(C1)N2Cc1ccccc1 (stereo unspecified)	-148	44*	6	·	23
CN(C)S(=O)(=O)c1ccc(-c2csc(N/N=C/c3ccco3)n2)cc1	-20	71*	4	0	78*
c1ccc(N(c2ccccc2)c2nc(N3CCCC3)nc(-n3ccnc3)n2)cc1	-38	48*	0	-3	19
O=C(Nc1ncc(Cc2ccc(Cl)cc2Cl)s1)c1ccc([N+](=O)[O-])cc1	-172	48*	74*	-4	7
Cc1ccc(CN2CCN(C3CCC3)CC2CCO)cc1 (stereo unspecified)	5	-1	1	0	·
CC1CCCN(S(=O)(=O)c2ccc(NC(=O)CN3C(=O)NC(C)(c4ccccc4)C3=O)cc2)C1 (stereo unspecified)	-7	2	0	-1	·
CC1CCCC(NCC(O)COC(c2ccc(F)cc2)c2ccc(F)cc2)C1C (stereo unspecified)	-8	52*	4	-1	27
CCOC(=O)C1CCCCN1Cc1ccc(OC)c(OC)c1 (stereo unspecified)	-6	-1	-2	0	·
CC(C)C[C@H](NC(=O)c1[nH]cnc1C(=O)Nc1ccc(Cl)cc1)C(=O)OC(C)(C)C	3	56*	0	3	32
CCOC(=O)C1Nc2ccc(C(F)(F)F)cc2C2c3ccccc3CC12 (stereo unspecified)	-8	56*	6	0	7
CN(C)S(=O)(=O)c1ccc(-c2csc(N/N=C/c3ccc(O)cc3)n2)cc1	-6	52*	4	4	55*
CC(C)C(=O)N1CCN(c2ccc(NC(=O)c3ccc4c(c3)OCCO4)cc2Cl)CC1	-44	90*	0	2	85*
COc1cccc(C2NC(c3cccc(OC)c3O)C(C)C(=O)C2C)c1O (stereo unspecified)	-27	2	-1	-4	·
Cc1ccc(-c2csc3ncnc(Sc4nnc(CN5CCCCCC5=O)o4)c23)cc1	-11	49*	-2	1	56*
O=C(CN1CCN(C(=O)c2ccc(-c3nc4ccccc4s3)o2)CC1)Nc1ccccc1Cl	18	48*	0	2	25
CCOC(=O)N(C)C[C@H]1OCc2cnnn2CCCC(=O)N([C@@H](C)CO)C[C@H]1C	-11	·	0	-1	·
CC(C)(C)OC(=O)NCCCCCNC(=O)c1[nH]cnc1C(=O)Nc1ccc(Cl)cc1	4	48*	0	12	22
c1ccc(CNc2c(-c3cccc(SC4CCCCC4)c3)nc3ccccn23)cc1	3	40*	-2	3	4
CSc1ccccc1C(=O)N1CCC2(CC1)CC(=O)c1ccccc1O2	-4	1	-1	-5	·
